Each structure is given as a SMILES string. Where “and” joins values, the source holds several entries; their conditions need not be identical. Equal values may be shown once. Results filed as inconclusive are left out. Calls of active or inactive are those of the source. The call rests on the fitted dose curve; in most records, active means well fitted cell-killing curve with a large enough effect in the repeat runs; inconclusive means weak or mixed curves; inactive means no such curve, though single readings can be large or run the other way.
On the % scale 0 is the no-effect control and ±100 the full control effect; potency means the concentration at half of the fitted maximal effect.

A short description of the assay: qHTS assay to identify small molecule agonists of the peroxisome proliferator-activated receptor delta (PPARd) signaling pathway - cell viability counter screen (AID 743211). Further: nearly all actives have a fitted effect of over 55% in size. The conditions noted are these: PPARd-bla HEK293H viability, CellTiter-Glo luminescence, 17 h; series mostly up to 62.6 µM; activity change, negative = cytotoxicity: at the top concentration. The text has this:
U.S. Tox21 Program National Center for Advancing Translational Sciences [NCATS] NIH Chemical Genomics Center [NCGC] U.S. Environmental Protection Agency [EPA] National Institutes of Environmental Health Sciences [NIEHS] National Toxicology Program [NTP] U.S. Food and Drug Administration [FDA] Tox21 Assay Overview: The peroxisome proliferator-activated receptors (PPARs) are lipid-activated transcription factors of the nuclear receptor superfamily with three distinct subtypes namely PPAR alpha, PPAR delta (PPARd) and PPAR gamma. All these subtypes heterodimerizes with Retinoid X receptor (RXR) and have different physiological functions. […] To identify the compounds that activate PPAR-delta signaling, GeneBLAzer PPAR delta UAS-bla HEK293H cell line (Invitrogen, Carlsbad, CA, USA) containing a beta-lactamase reporter gene under the control of an Upstream Activator Sequence (UAS) was used to screen the Tox21 compound library. The cytotoxicity of the Tox21 compound library against the PPARd-bla cell line was tested in parallel by measuring the cell viability using CellTiter-Glo assay (Promega, Madison, WI) in the same wells.
Tox21 Assay Protocol Summary: PPARd-bla cells were dispensed at 3000 cells/6uL/well in 1536-well black wall/clear bottom plates using a Multidrop Combi (Thermo Fisher Scientific, Waltham, MA) dispenser. After the assay plates were incubated at 37 C and 5% CO2 for 5 h, 23 nL of compounds dissolved in DMSO, positive controls or DMSO only was transferred to the assay plate by a Pintool station (Kalypsys, San Diego, CA). The assay plates were incubated at 37C for 17 h. After 1 uL of LiveBLAzerTM B/G FRET substrate was added using a Bioraptr Flying Reagent Dispenser (FRD) workstation (Beckman Coulter, Indianapolis, IN, USA), the plates were incubated at room temperature for 2 h, and fluorescence intensity was measured by an Envision plate reader (PerkinElmer, Shelton, CT). For cell viability readout that measures cytotoxicity, 3 ul/well of CellTiter-Glo reagent was added into the assay plates using a Bioraptr FRD. After 30 min incubation at room temperature, the luminescence intensity in the plates was measured using a ViewLux plate reader (PerkinElmer).
For orientation: qHTS replaces the single test concentration by a dilution series.
With `CC(C)NC[C@@H](O)COc1ccc(CC(N)=O)cc1`, the “activity change, negative = cytotoxicity” value is 19.2% (inactive). Same read-out and setting: then `O[C@@H]([C@H](O)[C@H](O)CBr)[C@H](O)CBr`, with 1.94% (inactive).

For `CC(=O)[C@H]1CC[C@H]2[C@@H]3CCC4=CC(=O)CC[C@]4(C)[C@H]3CC[C@]12C`, the Potency is 48.7 µM (active). On to `COc1cc2nc(N3CCN(C(=O)c4ccco4)CC3)nc(N)c2cc1OC`, for which the “activity change, negative = cytotoxicity” value is -16.8% [at 29.1 µM] (inactive). In the case of `CCCCCCCCCCCCCC[N+](C)(C)Cc1ccccc1`, the Potency is 22.2 µM (active) and 21.1 µM (active).

For the compound `O=c1c(O)c(-c2ccc(O)cc2O)oc2cc(O)cc(O)c12`, the “activity change, negative = cytotoxicity” value was 9.27% (inactive). As to `CCN(CC)C(=O)c1cc(S(=O)(=O)Cc2ccccc2)c(N2CCC(c3ccccc3)CC2)cc1N(CC)CCN(C)C`, the Potency was 21.6 µM (active). Turning to `Cc1cccc(C(=O)O)c1O`, the “activity change, negative = cytotoxicity” value is 0.607% (inactive).

In the case of `O=C1CCc2cc(OCCCCc3nnnn3C3CCCCC3)ccc2N1`, the “activity change, negative = cytotoxicity” value was 1.3% (inactive). Still for that read-out and setting: next, `CCOc1ccc2ccccc2c1C(=O)N[C@@H]1C(=O)N2[C@@H]1SC(C)(C)[C@@H]2C(=O)O`: 5.86% (inactive). Same read-out and setting: then `[Cl][Pt-2]([Cl])([Cl])[Cl]`, with -6.56% [at 81.1 µM] (inactive). With `O=C(Nc1ccc2c(O)c(N=Nc3ccc(N=Nc4ccc(S(=O)(=O)O)cc4)cc3)c(S(=O)(=O)O)cc2c1)c1ccccc1`, the “activity change, negative = cytotoxicity” value is 0.976% (inactive).

For the compound `Cc1c(N)cccc1C(F)(F)F`, the “activity change, negative = cytotoxicity” value was 2.55% (inactive). Consider `CCCC(=O)OCOC(=O)C1=C(C)NC(C)=C(C(=O)OC)C1c1cccc(Cl)c1Cl` (stereo not given), for which the “activity change, negative = cytotoxicity” value is 3.17% (inactive). Take `Clc1sc(Cl)c(Cl)c1Cl`: the “activity change, negative = cytotoxicity” value was 3.67% (inactive).

Regarding `CN(C)[C@@H](CCOc1cccc2ccccc12)c1ccccc1`, the Potency is 23.7 µM (active).

For `C1CCC(SSC2CCCCC2)CC1`, the “activity change, negative = cytotoxicity” value is 3.13% (inactive). For the compound `O=C1CCc2ccc(OCCCCN3CCN(c4cccc(Cl)c4Cl)CC3)cc2N1`, the Potency is 11.9 µM (active). With `Cc1ccc(C(=O)O)cc1`, the “activity change, negative = cytotoxicity” value is -2.01% [at 81.1 µM] (inactive). For the compound `Nc1nc(-c2ccccc2)cs1`, the “activity change, negative = cytotoxicity” value was 5.68% (inactive). The same measure, in the same setting: next, `CCC(=O)C(=O)CC`: -20.9% [at 81.1 µM] (inactive); `COC(=O)c1ccccc1C`: 1.89% (inactive); `COc1cc(C)ccc1O`: -27.9% (inactive). Regarding `CC1(C)CCC[C@]2(C)[C@H]3CC(=O)O[C@]3(C)CC[C@@H]12`, the “activity change, negative = cytotoxicity” value is 0.761% (inactive). On to `CC(CCc1ccccc1)NCC(O)c1ccc(O)c(C(N)=O)c1` (stereo not given), for which the “activity change, negative = cytotoxicity” value was -14.1% (inactive). On to `NC(=S)NC(N)=S`, for which the “activity change, negative = cytotoxicity” value was -7.4% (inactive). For `OCCN1CCN(CCCN2c3ccccc3Sc3ccc(C(F)(F)F)cc32)CC1`, the Potency is 26.6 µM (active). For the compound `C=Cc1cccc(C)c1`, the “activity change, negative = cytotoxicity” value is 6.82% (inactive). Still for that read-out and setting: next, `CCCNCCC`: -0.338% [at 81.1 µM] (inactive); `O=C(O)c1cc(=O)c2ccccc2o1`: 23.8% (inactive); `CC(C)=CCC1=C(O)c2ccccc2C(=O)C1=O`: -21.8% (inactive). Consider `S=c1nccc[nH]1`, for which the “activity change, negative = cytotoxicity” value was 0.874% (inactive). On the same count and under the same terms, next, `O=C(O)c1cc(-c2ccc(F)cc2F)ccc1O`: -12.7% (inactive); `NC(=O)c1cccc([N+](=O)[O-])c1`: 3.72% (inactive); `Cc1c(F)c(N2CCNC(C)C2)cc2c1c(=O)c(C(=O)O)cn2C1CC1` (stereo not given): 1.51% (inactive).

For the compound `Oc1ccccc1O`, the Potency result was “inactive”. Regarding `CCCCC(CC)COC(=O)CCCCC(=O)OCc1ccccc1` (stereo not given), the “activity change, negative = cytotoxicity” value was -1.98% (inactive). On the same count and under the same terms, then `CC[N+](CC)(CC)CCOC(=O)C(C1CCCC1)C1CCCC1`, with -1.61% (inactive); and `O=C(O)[C@H](O)[C@@H](O)[C@H](O[C@@H]1O[C@H](CO)[C@H](O)[C@H](O)[C@H]1O)[C@H](O)CO`, with 2.51% (inactive); and `CC(C)(C)CC(C)(C)c1ccc(Nc2ccc(C(C)(C)CC(C)(C)C)cc2)cc1`, with -7.52% [at 5.95 µM] (inactive).

Values taken from PubChem BioAssay (Tox21).
